The text below walks through data of PubChem BioAssay (Tox21).

Experiment [1] is described as follows: Nuclear factor erythroid 2-related factor 2/antioxidant responsive element (Nrf2/ARE) small molecule agonists: qHTS cell viability counter screen in human keratinocytes (AID 1919968; active = well fitted curve in the direction sought with a large enough effect in the repeat runs; an effect the other way counts as inactive or inconclusive; also: nearly all actives have a fitted effect of over 55% in size; also: potency is read from the fitted curve at half-maximal effect). Put shortly:
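Cytotoxicity was multiplexed with the Nrf2/ARE luciferase assay in the same wells. Stably transfected HaCaT keratinocytes were treated with test compounds for 23 h at 37 C. Cell viability was then measured by CellTiter-Fluor fluorescence.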
Background: Quantitative high-throughput screening tests each substance at several concentrations.

In experiment [2] the target is KiSS-1 receptor (Homo sapiens) (UniProt Q969F8). The experiment can be described thus: Human kisspeptin (KISS1R) small molecule agonists, calcium flux assay in KISS1R-HEK293 cells (AID 1920064; active = well fitted curve in the direction sought with a large enough effect in the repeat runs; an effect the other way counts as inactive or inconclusive). In outline: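 Agonist activity is monitored as intracellular calcium rise in engineered HEK293 cells carrying human KISS1R. Cells are dye-loaded for 1 h at 37 C before compound addition, and fluorescence is recorded for 3 min.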
A general note: Calcium assays in cells follow changes in intracellular calcium, usually with a dye or a luminescent sensor.

A short description of experiment [3]: G protein-coupled receptor (GPCR) small molecule agonists, calcium flux assay: HEK293 wild type cell line counter screen (AID 1920065). In outline:
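Seed cells, incubate 18 h (37 C, 5% CO2); add calcium dye, 1 h at 37 C; pin-transfer compounds, ATP control or DMSO; read fluorescence 480/540 nm each second for 3 min.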

Experiment [4] can be described thus: p53 small molecule agonists, cell-based qHTS assay with human liver microsomes (AID 1963577).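 Also: p53 response element beta-lactamase reporter cells with liver microsomes plus NADPH.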 In outline: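 Metabolically competent format: test substances, human liver microsomes and NADPH (both 0.5 mg/mL final) incubated with p53RE-bla cells 16 h at 37 C. Beta-lactamase reporter signal then quantified by fluorescence.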
Experiment [5] is described as follows: p53 small molecule agonists, cell-based qHTS assay with rat liver microsomes (AID 1963578). Put shortly:
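Each plate received p53RE-bla cells, then compound, then rat liver microsomes and NADPH (both 0.5 mg/mL final). Plates were held 16 h at 37 C, and beta-lactamase activity was detected with LiveBLAzer over 2 h.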

Experiment [6] in a line: p53 small molecule agonists, cell-based qHTS assay with human liver microsomes: qHTS cell viability counter screen (AID 1963579). Also: nearly all actives have a fitted effect of over 45% in size. In outline: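 Tox21 library compounds, delivered from DMSO stocks, were tested on p53RE-bla cells together with 0.5 mg/mL human liver microsomes and 0.5 mg/mL NADPH (final) over 16 h at 37 C; CellTiter-Glo luminescence served as the cytotoxicity measure.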

Experiment [7] is described as follows: p53 small molecule agonists, cell-based qHTS assay with rat liver microsomes: qHTS cell viability counter screen (AID 1963580). Also: nearly all actives have a fitted effect of over 45% in size. Put shortly: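 Counter screen for cytotoxicity under metabolic activation: rat liver microsomes and NADPH, 0.5 mg/mL final each, added with compounds to p53RE-bla HCT-116 cells; 16 h at 37 C, then ATP luminescence read.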
A short description of experiment [8]: p53 small molecule agonists, cell-based qHTS assay: qHTS cell viability counter screen (AID 1963581). Also: nearly all actives have a fitted effect of over 45% in size. In outline: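 Viability was counter-screened in parallel with the p53 agonist reporter by measuring intracellular ATP luminescence in the same HCT-116 p53RE-bla wells after 16 h compound treatment at 37 C.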
Experiment [9] deals with 5-hydroxytryptamine receptor 2A (Homo sapiens) (UniProt P28223). The experiment can be described thus: 5-hydroxytryptamine receptor 2A (HTR2A) small molecule antagonists, cell-based qHTS assay (AID 1963586). Also: nearly all actives have a fitted effect of over 45% in size. Also: potency is read from the fitted curve at half-maximal effect. Put shortly:
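CHO cells stably expressing human HTR2A were plated for 18 h at 37 C, then loaded with calcium dye for 1 h. Compounds were preincubated 5 min at room temperature before DOI (4 nM solution) was added. Kinetic fluorescence was read for 3 min.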

The target is the same in experiment [10]. The experiment can be described thus: 5-hydroxytryptamine receptor 2A (HTR2A) small molecule agonists, cell-based qHTS assay (AID 1963587). Also: nearly all actives have a fitted effect of over 30% in size. In outline:
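HTR2A-CHO cells, plated 18 h at 37 C/5% CO2, dye-loaded 1 h at 37 C; compounds in DMSO added by pin tool (agonist mode). Intracellular calcium flux read as kinetic fluorescence on FDSS over 2 min at 1 s intervals.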

Experiment [11] concerns the target Muscarinic acetylcholine receptor M1 (Homo sapiens) (UniProt P11229). The experiment can be described thus: Cholinergic receptor muscarinic 1 (CHRM1) small molecule agonists, cell-based qHTS assay (AID 1963589). Also: nearly all actives have a fitted effect of over 35% in size. Put shortly: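 Cells were plated and incubated 18 h at 37 C/5% CO2, loaded with calcium dye for 1 h at 37 C, then treated with compounds in DMSO. Fluorescence was recorded kinetically at 1 sec intervals.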

The nature of experiment [12]: cAMP Responsive Elements (CRE) small molecule agonists, cell-based qHTS assay (AID 1963590). In outline: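 Cells carrying a CRE-driven beta-lactamase reporter (HEK 293T) are seeded, incubated overnight (18 h), and treated with test compounds for 3 h at 37 C; reporter activity is then detected with a FRET substrate after 2 h at room temperature.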
Experiment [13] in a line: cAMP Responsive Elements (CRE) small molecule antagonists, cell-based qHTS assay (AID 1963591; active = well fitted inhibition curve with a large enough effect in the signal ratio in the repeat runs, not every such curve was filed as active; the % refers to the signal ratio). Put shortly: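 Cells (CRE-bla HEK 293T, DMEM with 10% dialyzed FBS and 25 mM HEPES) are seeded and incubated 18 h. Compounds are added with NKH477 agonist at 0.25 uM final for 3 h, then FRET substrate for 2 h.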
The target in experiment [14] is Beta-2 adrenergic receptor (Homo sapiens) (UniProt P07550). The experiment can be described thus: Adrenergic beta2 receptor (ADRB2) small molecule antagonists, cell-based qHTS assay (AID 1963592). Also: nearly all actives have a fitted effect of over 50% in size. Also: potency is read from the fitted curve at half-maximal effect. Put shortly: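 Assay format: CHO-ADRB2 cells, 18-20hr seeding at 37C/5% CO2, then compound plus 1nM isoproterenol agonist mix for 0.5hr RT. Homogeneous time-resolved fluorescence cAMP detection after 1hr, expressed as 665/615 nm ratio.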

For experiment [15], the target named is D(2) dopamine receptor (Homo sapiens) (UniProt P14416). The experiment in a line: Dopamine D2 receptor (DRD2) small molecule antagonists, cell-based qHTS assay (AID 1963595; active = well fitted inhibition curve with a large enough effect in the signal ratio in the repeat runs, with a control signal flat; the % refers to the signal ratio; also: potency is read from the fitted curve at half-maximal effect). In outline:
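HTRF cAMP read-out at 665 and 620 nm emission (340 nm excitation). Antagonist mode: compounds were tested against 12 nM quinpirole in DRD2-HEK293 cells, with 200 nM NKH477 raising cAMP and 0.1 mM Ro20-1724 blocking its breakdown.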

Experiment [16] is described as follows: p53 small molecule agonists, cell-based qHTS assay (AID 1963582; active = well fitted activation curve with a large enough effect in the signal ratio in the repeat runs, not every such curve was filed as active; the % refers to the signal ratio). Put shortly:
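Cells carrying a p53-responsive bla reporter are treated with test compounds for 16 h at 37 C; beta-lactamase activity is then detected with LiveBLAzer B/G FRET substrate after 2 h at room temperature.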

In experiment [17] the target is Muscarinic acetylcholine receptor M1 (Homo sapiens) (UniProt P11229). The experiment can be described thus: Cholinergic receptor muscarinic 1 (CHRM1) small molecule antagonists, cell-based qHTS assay (AID 1963588). Also: nearly all actives have a fitted effect of over 40% in size. In outline: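 Compounds were tested at 15 concentrations in three independent runs. Dye-loaded CHRM1-CHO cells were exposed 5 min at room temperature before stimulation by acetylcholine added at 50nM. Intracellular calcium was read kinetically on FDSS for 3 min.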

In experiment [18] the target is D(2) dopamine receptor (Homo sapiens) (UniProt P14416). The experiment in a line: Dopamine D2 receptor (DRD2) small molecule agonists, cell-based qHTS assay (AID 1963594). Also: nearly all actives have a fitted effect of over 35% in size. Put shortly:
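HEK293 cells stably expressing DRD2 were cultured 24 h at 37 C, then given Ro20-1724 (0.1 mM final) and compounds for 10 min at room temperature. NKH477 (200nM) was then added for 30 min. cAMP was read by HTRF.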

Inconclusive results are not listed. The source made the active and inactive calls. Unless noted, calls follow the shape of the full dose curve.

Sequence of KiSS-1 receptor (Homo sapiens) (Q969F8 whole entry, looked up): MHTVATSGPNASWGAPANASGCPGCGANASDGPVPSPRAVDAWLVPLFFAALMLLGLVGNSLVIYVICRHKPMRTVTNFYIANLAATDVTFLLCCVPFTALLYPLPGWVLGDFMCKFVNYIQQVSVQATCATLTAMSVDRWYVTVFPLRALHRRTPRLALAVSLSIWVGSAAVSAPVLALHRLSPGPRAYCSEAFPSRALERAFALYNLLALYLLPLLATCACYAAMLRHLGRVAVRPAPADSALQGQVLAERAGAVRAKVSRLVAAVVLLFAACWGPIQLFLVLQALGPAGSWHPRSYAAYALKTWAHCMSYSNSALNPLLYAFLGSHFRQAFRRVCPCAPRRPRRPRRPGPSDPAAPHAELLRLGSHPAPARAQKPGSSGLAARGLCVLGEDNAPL
Sequence of D(2) dopamine receptor (Homo sapiens) (P14416 whole entry, looked up): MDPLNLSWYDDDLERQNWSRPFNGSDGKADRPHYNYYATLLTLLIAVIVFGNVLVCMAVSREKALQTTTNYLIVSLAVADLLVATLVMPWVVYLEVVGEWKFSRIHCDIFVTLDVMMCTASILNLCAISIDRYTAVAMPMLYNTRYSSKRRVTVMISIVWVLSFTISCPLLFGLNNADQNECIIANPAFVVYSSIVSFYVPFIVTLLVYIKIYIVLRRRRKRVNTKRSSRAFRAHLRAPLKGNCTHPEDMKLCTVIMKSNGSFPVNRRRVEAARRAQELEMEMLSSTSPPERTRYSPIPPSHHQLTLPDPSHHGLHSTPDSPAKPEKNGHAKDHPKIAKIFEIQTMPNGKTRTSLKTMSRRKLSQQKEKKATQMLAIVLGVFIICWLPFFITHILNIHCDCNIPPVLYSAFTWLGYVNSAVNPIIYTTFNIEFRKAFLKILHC
Sequence of 5-hydroxytryptamine receptor 2A (Homo sapiens) (P28223 whole entry, looked up): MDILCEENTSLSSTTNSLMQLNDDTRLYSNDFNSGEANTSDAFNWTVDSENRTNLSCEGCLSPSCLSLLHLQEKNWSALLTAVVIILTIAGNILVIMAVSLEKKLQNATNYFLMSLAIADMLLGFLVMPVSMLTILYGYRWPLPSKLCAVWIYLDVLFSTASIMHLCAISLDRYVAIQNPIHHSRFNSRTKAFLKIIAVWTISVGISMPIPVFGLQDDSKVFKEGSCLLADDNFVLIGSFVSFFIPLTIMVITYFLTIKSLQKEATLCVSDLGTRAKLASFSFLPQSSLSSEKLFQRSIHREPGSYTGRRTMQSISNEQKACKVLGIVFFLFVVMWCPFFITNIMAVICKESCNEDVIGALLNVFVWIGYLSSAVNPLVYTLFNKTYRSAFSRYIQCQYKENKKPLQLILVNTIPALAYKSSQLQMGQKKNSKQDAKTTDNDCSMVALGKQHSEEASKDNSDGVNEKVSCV
Sequence of Muscarinic acetylcholine receptor M1 (Homo sapiens) (P11229 whole entry, looked up): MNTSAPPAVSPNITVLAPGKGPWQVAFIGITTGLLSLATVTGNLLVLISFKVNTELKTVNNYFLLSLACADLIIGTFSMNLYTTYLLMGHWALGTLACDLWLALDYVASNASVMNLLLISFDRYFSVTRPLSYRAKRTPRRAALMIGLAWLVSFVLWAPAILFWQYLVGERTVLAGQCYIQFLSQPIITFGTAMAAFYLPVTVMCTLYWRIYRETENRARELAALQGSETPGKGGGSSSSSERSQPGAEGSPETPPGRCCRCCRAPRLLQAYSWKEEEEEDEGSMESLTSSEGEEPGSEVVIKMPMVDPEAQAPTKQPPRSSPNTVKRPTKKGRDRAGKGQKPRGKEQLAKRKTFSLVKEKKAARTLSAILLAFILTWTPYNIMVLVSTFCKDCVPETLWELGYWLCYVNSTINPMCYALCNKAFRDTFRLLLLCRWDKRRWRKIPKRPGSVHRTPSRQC
Sequence of Beta-2 adrenergic receptor (Homo sapiens) (P07550 whole entry, looked up): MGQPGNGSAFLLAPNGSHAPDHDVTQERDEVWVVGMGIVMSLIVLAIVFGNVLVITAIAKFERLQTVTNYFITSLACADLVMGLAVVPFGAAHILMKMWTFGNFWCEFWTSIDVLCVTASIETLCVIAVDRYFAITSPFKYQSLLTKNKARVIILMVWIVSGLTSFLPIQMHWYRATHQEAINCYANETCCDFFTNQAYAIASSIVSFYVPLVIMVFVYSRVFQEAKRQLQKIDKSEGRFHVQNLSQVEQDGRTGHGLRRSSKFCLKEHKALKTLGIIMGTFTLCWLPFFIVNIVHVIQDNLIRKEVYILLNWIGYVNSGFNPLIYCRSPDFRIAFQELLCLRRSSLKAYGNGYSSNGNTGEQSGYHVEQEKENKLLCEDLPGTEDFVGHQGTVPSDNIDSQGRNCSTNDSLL

As to `C[C@@H](CN(C)C)CN1c2ccccc2Sc2ccccc21`, the Potency result in experiment [1], in experiment [2], in experiment [3], in [4], in experiment [5] and in [6] was “inactive” throughout. In addition, the Potency entry in experiment [7], in experiment [8], in [10], in experiment [11], in [12] and in experiment [13] was “inactive” each time. Moreover, the Potency in [9] was 4.1 nM (active); in experiment [14], 29800 nM (active); in experiment [15], 1680 nM (active).
As to `CCCOCC(C)OCC(C)O` (configuration not stated), the Potency result in experiment [1], in [2], in experiment [3], in experiment [4], in experiment [5] and in [6] was “inactive” throughout. The Potency entry in experiment [7], in [8], in experiment [16], in [9], in [10] and in experiment [17] was “inactive” throughout. Moreover, the Potency entry in [11], in [12], in [13], in [14], in experiment [18] and in experiment [15] was “inactive” in each case.
For `c1ccc2occc2c1`, the Potency entry in experiment [1], in experiment [2], in experiment [3], in experiment [4], in [5] and in experiment [10] was “inactive” throughout. Besides, the Potency result in [17], in experiment [12], in experiment [13] and in [15] was “inactive” in each case.
With `CC[C@]12CCCN3CCc4c(n(c5ccccc45)C(=O)C1)[C@@H]32`, the Potency result in experiment [1], in experiment [2], in [3], in experiment [4], in [5] and in experiment [7] was “inactive” each time. The Potency result in experiment [9], in experiment [17], in experiment [11], in experiment [12], in experiment [13] and in experiment [14] was “inactive” each time. Moreover, the Potency result in experiment [18] and in [15] was “inactive” each time.
Take `C[C@H](CCC(=O)O)[C@H]1CC[C@H]2[C@@H]3[C@H](O)C[C@@H]4C[C@H](O)CC[C@]4(C)[C@H]3CC[C@]12C`: the Potency result in [1], in experiment [2], in [4], in experiment [5], in experiment [6] and in experiment [7] was “inactive” throughout. For the same compound, the Potency entry in experiment [8], in [16], in experiment [17], in experiment [14], in experiment [18] and in [15] was “inactive” throughout.
For `O=C1NC(=O)C2CC=CCC12` (configuration not stated), the Potency entry in experiment [1], in [2], in [3], in experiment [4], in experiment [5] and in experiment [7] was “inactive” in each case. Further, the Potency entry in experiment [8], in experiment [16], in experiment [9], in [10], in [17] and in experiment [11] was “inactive” throughout. Moreover, the Potency result in experiment [12], in experiment [13], in [14], in [18] and in [15] was “inactive” throughout.
`OC(CN1CCC(Cc2ccc(F)cc2)CC1)c1ccc(Cl)cc1` (configuration not stated): the Potency in experiment [1] is 29800 nM (active); in experiment [9], 1630 nM (active). The Potency result in experiment [2], in experiment [3], in experiment [4], in experiment [6], in experiment [7] and in experiment [8] was “inactive” in each case. Moreover, the Potency entry in [11], in [13], in experiment [18] and in experiment [15] was “inactive” in each case.
Regarding `COC(=O)[C@]1(C)CCC[C@@]2(C)[C@H]1CC=C1C=C(C(C)C)CC[C@@H]12`, the Potency entry in experiment [1], in experiment [2], in experiment [3], in experiment [4], in [5] and in experiment [7] was “inactive” in each case. The Potency entry in experiment [8], in experiment [16], in [10], in [17], in [11] and in experiment [12] was “inactive” each time. The Potency entry in experiment [14], in experiment [18] and in experiment [15] was “inactive” each time.
With `CN(C)CCC(c1ccc(Cl)cc1)c1ccccn1` (configuration not stated), the Potency entry in experiment [1], in [2], in experiment [3], in experiment [8], in [12] and in [13] was “inactive” each time. Besides, the Potency entry in experiment [14], in experiment [18] and in experiment [15] was “inactive” throughout.
